Experimental data taken from paper PMC12820563, “FoxP3 forms a head-to-head dimer in vivo and stabilizes its multimerization on adjacent microsatellites”.
In all, about 16,000 sequences were measured (“rpm ratio (pull-down/input)”: median about 0.94, highest 2% from about 1.7 on). For the sample, the highest values were picked, then their nearest neighbours and some sequences at random.

What follows are sequences tested against T1, MBP-FoxP1dN (Mus musculus, UniProt P58462 326-579) (assay: PD-seq (MBP pull-down with sequencing); 20 mM Tris-HCl pH 7.5, 100 mM NaCl, 1.5 mM MgCl2, 0.4 uM protein, 0.1 uM dsDNA library, 30 min, room temperature, amylose pull-down; high values mean tight binding). Conditions: protein: recombinant; tags: His6-MBP; chain copies: 2; dsDNA, one strand shown.
T1 sequence: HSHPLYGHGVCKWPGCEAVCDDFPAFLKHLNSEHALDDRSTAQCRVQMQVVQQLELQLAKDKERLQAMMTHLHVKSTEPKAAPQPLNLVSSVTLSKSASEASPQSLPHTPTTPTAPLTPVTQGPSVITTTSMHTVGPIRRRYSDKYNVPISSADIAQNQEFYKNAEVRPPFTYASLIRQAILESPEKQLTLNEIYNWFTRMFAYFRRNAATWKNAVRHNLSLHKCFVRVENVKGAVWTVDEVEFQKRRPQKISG
Outline: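 A fragment of mouse FoxP3 or FoxP1 without its N-terminus, carrying a His6-MBP tag and produced in E. coli, was combined at 0.4 µM with a 0.1 µM degenerate double-stranded DNA library filled in with Klenow. The mixture sat for 30 min at room temperature in Tris pH 7.5 buffer containing NaCl and MgCl2. Protein–DNA complexes were captured on amylose resin, washed three times, and the DNA was freed with proteinase K, barcoded by PCR and sequenced on Illumina. Binding is expressed as reads-per-million enrichment of pull-down over input, with replicates pooled.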
With “GATGATTGTTCTCCCAGCTGATGAATTTCCGAGGTCGAGTAAACAAATTTTCCTAATCTTTCTGTTCAAGCGCCATCTAC” the binding signal was 0.721 RPM ratio (pull-down/input).
In the case of “GATGATTGTTCTCCCAGCTGATGAATTCCTTCTCTCGAGTAAACAAATTTTCCTAATCTTTCTGTTCAAGCGCCATCTAC”, the binding signal is reported as 0.736 RPM ratio (pull-down/input).
In the case of “GATGATTGTTCTCCCAGCTGATGAATTTTATTTATCGAGTAAACAAATTTTCCTAATCTTTCTGTTCAAGCGCCATCTAC”, the binding signal is reported as 2.95 RPM ratio (pull-down/input).
In the case of “GATGATTGTTCTCCCAGCTGATGAATTCCTTGTTTCGAGTAAACAAATTTTCCTAATCTTTCTGTTCAAGCGCCATCTAC”, the binding signal is reported as 0.969 RPM ratio (pull-down/input).
With “GATGATTGTTCTCCCAGCTGATGAATTGAGTGACTCGAGTAAACAAATTTTCCTAATCTTTCTGTTCAAGCGCCATCTAC” the binding signal was 0.833 RPM ratio (pull-down/input).
“GATGATTGTTCTCCCAGCTGATGAATTGGTCCCATCGAGTAAACAAATTTTCCTAATCTTTCTGTTCAAGCGCCATCTAC” was tested, and the binding signal was 0.976 RPM ratio (pull-down/input).
In the case of “GATGATTGTTCTCCCAGCTGATGAATTATTGATTTCGAGTAAACAAATTTTCCTAATCTTTCTGTTCAAGCGCCATCTAC”, the binding signal is reported as 1.72 RPM ratio (pull-down/input).
“GATGATTGTTCTCCCAGCTGATGAATTAAACAGGTCGAGTAAACAAATTTTCCTAATCTTTCTGTTCAAGCGCCATCTAC” was tested, and the binding signal was 1.21 RPM ratio (pull-down/input).
With “GATGATTGTTCTCCCAGCTGATGAATTAGTGCGTTCGAGTAAACAAATTTTCCTAATCTTTCTGTTCAAGCGCCATCTAC” the binding signal was 1.1 RPM ratio (pull-down/input).
With “GATGATTGTTCTCCCAGCTGATGAATTGTTCTATTCGAGTAAACAAATTTTCCTAATCTTTCTGTTCAAGCGCCATCTAC” the binding signal was 1.34 RPM ratio (pull-down/input).
In the case of “GATGATTGTTCTCCCAGCTGATGAATTTGACGAATCGAGTAAACAAATTTTCCTAATCTTTCTGTTCAAGCGCCATCTAC”, the binding signal is reported as 0.846 RPM ratio (pull-down/input).
In the case of “GATGATTGTTCTCCCAGCTGATGAATTCTAATCCTCGAGTAAACAAATTTTCCTAATCTTTCTGTTCAAGCGCCATCTAC”, the binding signal is reported as 0.781 RPM ratio (pull-down/input).
With “GATGATTGTTCTCCCAGCTGATGAATTACCAACATCGAGTAAACAAATTTTCCTAATCTTTCTGTTCAAGCGCCATCTAC” the binding signal was 1.94 RPM ratio (pull-down/input).
In the case of “GATGATTGTTCTCCCAGCTGATGAATTTTCAATATCGAGTAAACAAATTTTCCTAATCTTTCTGTTCAAGCGCCATCTAC”, the binding signal is reported as 1.06 RPM ratio (pull-down/input).
In the case of “GATGATTGTTCTCCCAGCTGATGAATTTAGGTACTCGAGTAAACAAATTTTCCTAATCTTTCTGTTCAAGCGCCATCTAC”, the binding signal is reported as 0.947 RPM ratio (pull-down/input).
For “GATGATTGTTCTCCCAGCTGATGAATTAGCATAGTCGAGTAAACAAATTTTCCTAATCTTTCTGTTCAAGCGCCATCTAC”, the binding signal was 0.88 RPM ratio (pull-down/input).
For “GATGATTGTTCTCCCAGCTGATGAATTACCGGGCTCGAGTAAACAAATTTTCCTAATCTTTCTGTTCAAGCGCCATCTAC”, the binding signal was 0.841 RPM ratio (pull-down/input).
With “GATGATTGTTCTCCCAGCTGATGAATTGAAAACATCGAGTAAACAAATTTTCCTAATCTTTCTGTTCAAGCGCCATCTAC” the binding signal was 1.8 RPM ratio (pull-down/input).
In the case of “GATGATTGTTCTCCCAGCTGATGAATTTATTGATTCGAGTAAACAAATTTTCCTAATCTTTCTGTTCAAGCGCCATCTAC”, the binding signal is reported as 1.86 RPM ratio (pull-down/input).
For “GATGATTGTTCTCCCAGCTGATGAATTTACTATTTCGAGTAAACAAATTTTCCTAATCTTTCTGTTCAAGCGCCATCTAC”, the binding signal was 1.55 RPM ratio (pull-down/input).
For “GATGATTGTTCTCCCAGCTGATGAATTGACATAATCGAGTAAACAAATTTTCCTAATCTTTCTGTTCAAGCGCCATCTAC”, the binding signal was 1.63 RPM ratio (pull-down/input).
In the case of “GATGATTGTTCTCCCAGCTGATGAATTCGCACAATCGAGTAAACAAATTTTCCTAATCTTTCTGTTCAAGCGCCATCTAC”, the binding signal is reported as 1.15 RPM ratio (pull-down/input).
“GATGATTGTTCTCCCAGCTGATGAATTAGCTCGGTCGAGTAAACAAATTTTCCTAATCTTTCTGTTCAAGCGCCATCTAC” was tested, and the binding signal was 0.829 RPM ratio (pull-down/input).
With “GATGATTGTTCTCCCAGCTGATGAATTTGATTCCTCGAGTAAACAAATTTTCCTAATCTTTCTGTTCAAGCGCCATCTAC” the binding signal was 0.839 RPM ratio (pull-down/input).
With “GATGATTGTTCTCCCAGCTGATGAATTAATGCGCTCGAGTAAACAAATTTTCCTAATCTTTCTGTTCAAGCGCCATCTAC” the binding signal was 1.26 RPM ratio (pull-down/input).
In the case of “GATGATTGTTCTCCCAGCTGATGAATTGTTTAGGTCGAGTAAACAAATTTTCCTAATCTTTCTGTTCAAGCGCCATCTAC”, the binding signal is reported as 1.93 RPM ratio (pull-down/input).
“GATGATTGTTCTCCCAGCTGATGAATTTTGGTATTCGAGTAAACAAATTTTCCTAATCTTTCTGTTCAAGCGCCATCTAC” was tested, and the binding signal was 1.06 RPM ratio (pull-down/input).
In the case of “GATGATTGTTCTCCCAGCTGATGAATTGTACAAATCGAGTAAACAAATTTTCCTAATCTTTCTGTTCAAGCGCCATCTAC”, the binding signal is reported as 1.35 RPM ratio (pull-down/input).
For “GATGATTGTTCTCCCAGCTGATGAATTATACCCGTCGAGTAAACAAATTTTCCTAATCTTTCTGTTCAAGCGCCATCTAC”, the binding signal was 0.898 RPM ratio (pull-down/input).
For “GATGATTGTTCTCCCAGCTGATGAATTTTGTCTGTCGAGTAAACAAATTTTCCTAATCTTTCTGTTCAAGCGCCATCTAC”, the binding signal was 1.02 RPM ratio (pull-down/input).
With “GATGATTGTTCTCCCAGCTGATGAATTACGATAGTCGAGTAAACAAATTTTCCTAATCTTTCTGTTCAAGCGCCATCTAC” the binding signal was 1.01 RPM ratio (pull-down/input).
